Assay outcomes deposited in PubChem by SRMLSC.
DPM-DC inhibit: S. pneumoniae DPM-DC inhibition; 65,000 compounds, 0.49% hits; purified DPM-DC, PK/LDH coupled NADH fluorescence; calls only at 10 µM; AID 556;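 active means the 320 compounds with the highest percent inhibition in the single-dose primary screen, excluding strongly autofluorescent ones, cut at about 32% in these data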;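 further: kinetic rate of NADH fluorescence loss reporting ADP formed by the decarboxylase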
MK inhibit: S. pneumoniae mevalonate kinase inhibition; purified MK, PK/LDH-coupled NADH absorbance 340 nm; inhibition, % at 10 µM; 65,000 compounds, 0.48% hits; AID 555;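 active means ranked among the strongest by inhibition in the single 10 µM screen, a fixed top-ranked set picked for dose follow-up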
A340 absorber: compounds absorbing at 340 nm | 65,000 tested, under 10 active | fold change at 10 µM | compound absorbance at 340 nm, fold over control;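 active means at 10 µM dose, initial 340 nm absorbance at least 2 fold that of control wells; inactive means change under 2 fold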;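 further: initial absorbance extrapolated from kinetic A340 decline of NADH oxidation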
NADH coupling: inhibition of NAD/NADH coupling enzymes, library profiling; IC50, µM (titrated, usually from 10 µM); 65,000 compounds, 0.02% hits; AID 774; coupled PK/LDH NADH assays, four targets;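 active means single-dose screening hits from any of four coupled enzyme assays that gave an IC50 when retested across doses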;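 further: the DPM-DC format reads NADH fluorescence rather than 340 nm absorbance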
Spn PMK inh: S. pneumoniae PMK inhibition; purified PMK, PK/LDH-coupled NADH absorbance 340 nm; AID 539; inhibition, % at 10 µM; 65,000 compounds, 0.49% hits;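 active means top-ranked compounds by inhibition in the single 10 µM screen, taking a fixed number of the strongest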
Autofluor 339: intrinsic fluorescence of library compounds, ex339/em460 – biochemical, MLSMR library, data from DPM-DC assay, artefact control, profiling panel. compound autofluorescence, ex339/em460 nm, NADH buffer; active compounds read high; 1 = no-compound wells, NADH background. fluorescence fold increase at 10 µM. 65,000 compounds, 5.5% hits. AID 709;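 active means at 10 µM, mean starting fluorescence two-fold or more over control wells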;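 further: signal is the first read of a kinetic run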
Hits are given with their value; . = inactive; / = no result given; + = active, no number; [ ] = another dose, or the depositor's remark. Sampled rows, rich in hits. Any-hit rate of the full collection: about 6.8%.

SMILES | DPM-DC inhibit | MK inhibit | A340 absorber | NADH coupling | Spn PMK inh | Autofluor 339
CCOC(=O)C1=C(C)N=C2SC(CC)C(=O)N2C1c1ccc(OC(C)=O)c(OCC)c1 (configuration not stated) | . | . | . | . | . | .
Cc1cc(C)c2nc(-c3ccccn3)cc(C(=O)NCc3ccco3)c2c1 | / | . | . | . | . | 3.6
CCCc1cc(=O)oc2cc(OCC(=O)OC)cc(OCC(=O)OC)c12 | / | . | . | . | . | 2.1
CCOC(=O)c1ccccc1NC1c2ccccc2C(=O)N1c1ccc(C)cn1 (configuration not stated) | . | . | . | . | . | .
CCOC(=O)c1[nH]c2ccc(OC)cc2c1NC(C)=O | / | . | . | . | . | 3.5
Cc1ccc(C)c(-c2nc3cc(N)ccc3o2)c1 | +[fluoresces] | . | . | . | . | 2.3
CCCCN(CC)CCNC(=O)c1cc2c(=O)n(C)c3ccccc3c2n1C | / | . | . | . | . | 2.1
CC(C)N(CCc1ccncc1)C(=O)Nc1ccc(Cl)c(Cl)c1 | . | . | . | . | . | .
O=C(Nc1cccc2ccccc12)OC1C=CS(=O)(=O)C1 (configuration not stated) | . | . | . | . | . | .
CC1CCN(CCCNC(=O)c2coc3nc4ccccc4nc23)CC1 | / | . | . | . | . | 3.4
c1ccc2c(c1)[nH]c1c(NCC3CCCO3)ncnc12 (configuration not stated) | . | . | . | . | . | 2.8
Cc1occc1-c1nnc2sc(-c3ccc(-c4ccc(Cl)cc4)o3)nn12 | / | . | . | . | . | 2.1
CCN1CCN(Cc2c(O)ccc3c(=O)c(-c4ccc(OC)c(OC)c4)c(C)oc23)CC1 | / | . | . | . | . | 3.87
CC(=O)N1CCC2(CC1)CC(=O)c1cc(OCC(=O)NCc3ccc(C)cc3)ccc1O2 | / | . | . | . | . | 3.48
Cc1nc(Sc2nnnn2C)c2c3c(sc2n1)CCC3 | / | . | . | . | . | 2.1
O=c1oc2cc(OCc3nn[nH]n3)ccc2c2c1CCCC2 | / | . | . | . | . | 3.8
CCOc1ccc(-c2nc(C#N)c(N3CCN(CC)CC3)o2)cc1 | / | . | . | . | . | 2.4
CCN(CC)CCCNC(=O)c1nn(-c2ccccc2OC)c(=O)c2ccccc12 | . | . | . | . | . | .
CCCCNC(=O)NS(=O)(=O)c1ccc(NS(=O)(=O)c2ccccc2)cc1 | . | . | . | . | . | .
COc1ccc2c(c1)CCc1c(C(=O)Nc3ccc(OC)c(OC)c3)noc1-2 | . | . | . | . | . | 2.17
CCN(CC)c1ccc2cc(NC(=O)CCC(=O)O)c(=O)oc2c1 | / | . | . | . | . | 3
COc1cc(CO)cc(Br)c1OCc1cccnc1 | . | . | . | . | . | .
N#Cc1c(N)sc(=S)c2c1CCN(Cc1ccccc1)C2 | / | . | . | . | 29 | 4.3
CCOC(=O)c1oc2nc(C)c3c(c2c1N)CC(C)(C)OC3 | / | . | . | . | . | 3.9
Cc1cc(N2CCN(C)CC2)nc2ccc(NC(=O)c3ccc(Br)o3)cc12 | . | . | . | . | . | .
SMILES | DPM-DC inhibit | MK inhibit | A340 absorber | NADH coupling | Spn PMK inh | Autofluor 339
CCc1ccccc1N(C(=O)CCC(=O)Nc1cc(C)on1)C(C(=O)NC1CCCC1)c1ccco1 (configuration not stated) | . | . | . | . | . | .
COc1cccc(N2CCN(c3ncnc4c3[nH]c3ccccc34)CC2C)c1 (configuration not stated) | . | . | . | . | . | .
O=c1c(-c2nc3ccccc3o2)c2oc3ccccc3n2c2ccccc12 | / | . | . | . | . | 5
COc1ccc(-c2onc3ccc(Cl)cc23)cc1OC | . | . | . | . | . | .
COc1ccc(-c2nc3c(c(=O)n(C)c(=O)n3C)n2CC2CC(c3ccccc3)=NO2)cc1OC (configuration not stated) | . | . | . | . | . | .
COC(=O)C(C(=O)OC)C(C(C)C)C(C(=O)OC)C(=O)OC | . | . | . | . | . | .
Cc1c(-c2cccs2)[n+](=O)c2c(n1[O-])CCCC2 | . | . | . | . | . | .
COC(=O)CNc1nc(-c2ccccc2F)nc2ccccc12 | . | . | . | . | 28.0 | .
CCc1nn(C(C)C(=O)NCCc2ccc(OC)c(OC)c2)c(=O)c2cc3occc3n12 (configuration not stated) | . | . | . | . | 26 | .
CCOC(=O)c1ccccc1NC1OC(=O)c2ccccc21 (configuration not stated) | / | . | . | . | . | 3.6
CC1CCN(CCCNC(=O)c2n[nH]c(=O)c3ccccc23)CC1 | . | . | . | . | . | .
COc1ccc2[nH]c(=O)c(CN(C)C(=O)C3CCCCC3)cc2c1 | / | . | . | . | . | 3.5
O=C(CSc1cccc2cccnc12)N1CCCC1 | / | . | . | . | . | 3.9
Cc1ccc(C2CC(C(F)(F)F)n3nc(C(=O)NCC4CCCO4)cc3N2)cc1 (configuration not stated) | . | . | . | . | . | .
Cc1cc(NCCN2CCCCC2)n2c(nc3ccccc32)c1C#N | / | . | . | . | . | 2.69
Cc1cc2nc(-c3ccc(SCC(=O)N4CCOCC4)nc3)[nH]c2cc1C | / | . | . | . | . | 2.2
CCc1cc2c(CN3CCN(C)CC3)cc(=O)oc2cc1O | / | . | . | . | . | 3.8
COc1cc(-c2cc3nc(C)c(C)c(=O)n3[nH]2)cc(OC)c1OC | . | . | . | . | . | 2
C=CCN1CCN(C(c2cc(OC)ccc2OC)c2nnnn2CC2CCCO2)CC1 (configuration not stated) | . | . | . | . | . | .
CN1C(=O)Cc2cc(S(=O)(=O)N3CCOCC3)ccc21 | . | . | . | . | . | .
CCOC(=O)N1CCC(NC(=O)CSc2cc(=O)n(C)c3ccc(Cl)cc23)CC1 | . | . | . | . | . | .
CN1CCN(C(c2ccc(F)cc2)c2nnnn2Cc2cccs2)CC1 (configuration not stated) | . | . | . | . | . | .
Cc1ccc(C(=O)C2COC(=O)C2)cc1 (configuration not stated) | . | . | . | . | . | .
CCOC(=O)c1sc(C)c(C(N)=O)c1NC1=NCCCCC1 | . | . | . | . | . | 2
CN(C(=O)c1cccc(C#N)c1)c1nnc(-c2ccncc2)s1 | . | . | . | . | . | 2.44
SMILES | DPM-DC inhibit | MK inhibit | A340 absorber | NADH coupling | Spn PMK inh | Autofluor 339
CN(c1ccccc1)C(c1ccc(F)cc1)c1nnnn1C1CCCC1 (configuration not stated) | . | . | . | . | . | .
COc1ccccc1NC(=O)C1CCCCC1 | . | . | . | . | . | .
C=CCn1cnc2c(NCc3ccccc3)ncnc21 | . | + | . | . | . | .
COC(=O)c1ccc(NC(=O)C23CCC(C)(C(=O)O2)C3(C)C)cc1 (configuration not stated) | . | . | . | . | . | .
COc1cc(C2Nc3cccc4cccc(c34)N2)cc(OC)c1O | / | . | . | . | . | 3.2
N#Cc1nc(COc2cccc(Cl)c2)oc1N1CCCC1 | . | . | . | . | . | .
